Targets with a hit are over-represented here; the source holds about 7,900 in all. About 0.6% of all pairs of compound and target were hits.
Columns and labels:
Experiment in all cases: log2 fold change, soluble protein after heating vs DMSO (PISA); higher = thermal stabilisation; K562 cells, 10 uM, 30 min; active = over 0.2 and 3.5 SD of the protein, either way, in both replicates (recomputed)
[1] = compound: C1=CC=C(C=C1)[C@H](COC2=CC3=C(C=C2)NC(=O)N3)NC(=O)C4=CC=CN(C4=O)CC5=CC(=C(C=C5)F)F
Method in brief: (§1)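 Soluble protein was quantified by TMTpro 16plex LC-MS/MS after channel sums were equalised. It was obtained as the supernatant after 21,000xg for 90 min from pooled aliquots of K562 cells (2×10^6 cells/mL, 10 μM compound, 30 min) heated for 3 min across 48°C-58°C and extracted in PBS with 0.5% NP-40 at 4°C. Thermal stability values are relative to control samples and come from duplicates. They are given as log2 fold changes.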

[2] = compound: CC1=C(SC2=C1C(=N[C@H](C3=NN=C(N32)C)CC(=O)N)C4=CC=C(C=C4)Cl)C
Method in brief: as §1

[3] = compound: CC1=C2C(=CC=C1)N=C(N(C2=O)C3=CC=CC=C3C)CN4C=NC5=C(N=CN=C54)N
Method in brief: as §1

[4] = compound: Cc1sc2c(c1C)C(c1ccc(Cl)cc1)=N[C@@H](CC(=O)OC(C)(C)C)c1nnc(C)n1-2
Method in brief: as §1

[5] = compound: c1ccc([C@@H]2C[C@H]2NC2CCNCC2)cc1
Method in brief: as §1

Measured: log2 fold change

P4HA2 (UniProt O15460)
UniProt O15460, sequence (O15460 whole entry, looked up): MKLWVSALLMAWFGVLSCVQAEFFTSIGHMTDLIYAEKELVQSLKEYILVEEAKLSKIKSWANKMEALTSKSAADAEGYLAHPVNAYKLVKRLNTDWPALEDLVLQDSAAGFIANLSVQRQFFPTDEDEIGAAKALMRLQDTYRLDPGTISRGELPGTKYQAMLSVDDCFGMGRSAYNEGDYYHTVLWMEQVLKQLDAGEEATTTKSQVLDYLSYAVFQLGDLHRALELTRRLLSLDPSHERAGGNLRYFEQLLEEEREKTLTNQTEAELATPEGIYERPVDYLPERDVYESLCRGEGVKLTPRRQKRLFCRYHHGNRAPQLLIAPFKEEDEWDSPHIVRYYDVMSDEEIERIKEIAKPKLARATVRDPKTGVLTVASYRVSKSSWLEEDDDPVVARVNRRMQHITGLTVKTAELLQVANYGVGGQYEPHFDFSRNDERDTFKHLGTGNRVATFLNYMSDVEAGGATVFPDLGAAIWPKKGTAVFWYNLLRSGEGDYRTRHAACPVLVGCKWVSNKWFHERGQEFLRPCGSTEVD
inactive: [1] 0.006 | [2] -0.033 | [3] -0.014 | [4] -0.007 | [5] -0.043

NMD3 (UniProt Q96D46)
UniProt Q96D46, sequence (Q96D46 whole entry, looked up): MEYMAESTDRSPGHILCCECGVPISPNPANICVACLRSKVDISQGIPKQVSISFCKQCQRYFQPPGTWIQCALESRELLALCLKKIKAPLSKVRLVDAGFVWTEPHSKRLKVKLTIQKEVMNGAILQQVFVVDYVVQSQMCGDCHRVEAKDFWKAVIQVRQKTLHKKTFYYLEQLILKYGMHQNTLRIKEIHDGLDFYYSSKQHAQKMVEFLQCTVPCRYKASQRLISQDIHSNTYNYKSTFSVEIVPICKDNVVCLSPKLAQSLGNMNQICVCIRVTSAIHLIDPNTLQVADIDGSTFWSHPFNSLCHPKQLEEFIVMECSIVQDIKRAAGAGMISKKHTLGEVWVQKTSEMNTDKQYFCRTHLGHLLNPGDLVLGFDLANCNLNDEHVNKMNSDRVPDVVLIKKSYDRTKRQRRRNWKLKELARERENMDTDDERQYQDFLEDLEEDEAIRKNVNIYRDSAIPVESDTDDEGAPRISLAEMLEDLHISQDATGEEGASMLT
inactive: [1] -0.046 | [2] 0.049 | [3] 0.01 | [4] -0.02 | [5] -0.11

NECTIN2 (UniProt Q92692)
UniProt Q92692, sequence (Q92692 whole entry, looked up): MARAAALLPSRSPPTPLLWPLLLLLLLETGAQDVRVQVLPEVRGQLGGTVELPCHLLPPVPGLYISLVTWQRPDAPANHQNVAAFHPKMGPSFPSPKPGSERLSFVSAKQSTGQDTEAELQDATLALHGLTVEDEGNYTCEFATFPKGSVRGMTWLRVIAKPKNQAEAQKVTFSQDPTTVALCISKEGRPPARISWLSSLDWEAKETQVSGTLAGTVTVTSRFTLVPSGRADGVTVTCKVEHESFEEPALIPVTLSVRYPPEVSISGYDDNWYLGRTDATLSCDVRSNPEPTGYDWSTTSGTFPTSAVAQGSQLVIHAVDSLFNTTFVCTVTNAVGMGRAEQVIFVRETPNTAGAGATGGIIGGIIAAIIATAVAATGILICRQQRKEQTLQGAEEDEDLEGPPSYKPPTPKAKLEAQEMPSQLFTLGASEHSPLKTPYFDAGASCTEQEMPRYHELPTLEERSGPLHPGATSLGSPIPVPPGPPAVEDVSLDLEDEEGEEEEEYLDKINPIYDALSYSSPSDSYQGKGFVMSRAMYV
inactive: [1] 0.017 | [2] 0.031 | [3] -0.019 | [4] -0.009 | [5] -0.012

NNT (UniProt Q13423)
UniProt Q13423, sequence (Q13423 whole entry, looked up): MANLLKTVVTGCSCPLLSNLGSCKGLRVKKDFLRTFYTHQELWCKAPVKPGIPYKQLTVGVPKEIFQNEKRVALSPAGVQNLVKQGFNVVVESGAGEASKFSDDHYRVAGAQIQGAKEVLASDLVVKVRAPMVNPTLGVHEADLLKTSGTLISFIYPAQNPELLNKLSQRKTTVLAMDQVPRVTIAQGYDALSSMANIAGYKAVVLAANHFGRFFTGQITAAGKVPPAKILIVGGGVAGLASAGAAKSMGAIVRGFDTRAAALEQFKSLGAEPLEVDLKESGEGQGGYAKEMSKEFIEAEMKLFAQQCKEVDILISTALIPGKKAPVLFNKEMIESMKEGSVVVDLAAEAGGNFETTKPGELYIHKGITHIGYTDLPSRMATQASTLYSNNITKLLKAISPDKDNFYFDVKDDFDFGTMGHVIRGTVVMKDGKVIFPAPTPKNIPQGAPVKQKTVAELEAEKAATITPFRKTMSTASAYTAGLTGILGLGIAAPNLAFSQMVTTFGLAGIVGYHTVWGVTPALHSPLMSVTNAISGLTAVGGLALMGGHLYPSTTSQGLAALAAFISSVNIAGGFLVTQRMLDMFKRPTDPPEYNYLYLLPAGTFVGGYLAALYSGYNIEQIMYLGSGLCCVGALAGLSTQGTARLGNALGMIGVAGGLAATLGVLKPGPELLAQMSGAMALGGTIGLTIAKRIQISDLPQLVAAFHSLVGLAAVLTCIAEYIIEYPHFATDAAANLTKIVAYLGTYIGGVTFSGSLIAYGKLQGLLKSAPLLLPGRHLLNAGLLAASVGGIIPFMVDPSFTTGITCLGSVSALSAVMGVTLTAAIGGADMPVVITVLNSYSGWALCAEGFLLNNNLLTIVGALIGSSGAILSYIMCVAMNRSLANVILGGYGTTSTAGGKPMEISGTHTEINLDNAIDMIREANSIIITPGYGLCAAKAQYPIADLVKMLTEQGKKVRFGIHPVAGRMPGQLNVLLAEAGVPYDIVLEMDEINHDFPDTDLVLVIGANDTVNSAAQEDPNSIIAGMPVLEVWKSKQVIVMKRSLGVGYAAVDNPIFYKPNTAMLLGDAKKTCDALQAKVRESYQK
inactive: [1] -0.014 | [2] 0.091 | [3] 0.044 | [4] -0.028 | [5] 0

NAA11 (UniProt Q9BSU3)
UniProt Q9BSU3, sequence (Q9BSU3 whole entry, looked up): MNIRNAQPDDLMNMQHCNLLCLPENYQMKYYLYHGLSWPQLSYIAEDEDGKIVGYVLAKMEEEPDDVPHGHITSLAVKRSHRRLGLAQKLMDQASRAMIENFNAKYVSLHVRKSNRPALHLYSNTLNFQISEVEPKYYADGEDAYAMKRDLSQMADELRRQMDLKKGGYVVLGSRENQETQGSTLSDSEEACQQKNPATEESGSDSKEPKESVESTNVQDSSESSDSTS
inactive: [1] 0.009 | [2] 0.042 | [3] 0.049 | [4] -0.12 | [5] -0.049

NOP53 (UniProt Q9NZM5)
inactive: [1] 0.103 | [2] -0.332 | [3] -0.415 | [4] 0.353 | [5] 0.097

NELFA (UniProt Q9H3P2)
UniProt Q9H3P2, sequence (Q9H3P2 whole entry, looked up): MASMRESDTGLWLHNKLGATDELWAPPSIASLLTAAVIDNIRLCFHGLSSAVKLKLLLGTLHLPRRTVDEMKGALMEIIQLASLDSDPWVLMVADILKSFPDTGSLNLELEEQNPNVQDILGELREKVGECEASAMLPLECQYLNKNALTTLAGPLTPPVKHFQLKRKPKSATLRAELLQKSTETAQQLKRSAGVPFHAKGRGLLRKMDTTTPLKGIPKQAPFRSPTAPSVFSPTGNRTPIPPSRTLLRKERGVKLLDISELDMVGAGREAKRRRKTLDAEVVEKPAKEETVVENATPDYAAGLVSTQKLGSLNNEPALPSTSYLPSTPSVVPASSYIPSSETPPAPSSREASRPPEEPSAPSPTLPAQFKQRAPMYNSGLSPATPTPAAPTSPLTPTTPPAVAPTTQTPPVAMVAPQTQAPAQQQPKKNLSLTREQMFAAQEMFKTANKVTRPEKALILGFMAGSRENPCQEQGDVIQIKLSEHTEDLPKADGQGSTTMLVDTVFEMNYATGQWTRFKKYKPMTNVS
inactive: [1] -0.016 | [2] 0.213 | [3] 0.056 | [4] -0.07 | [5] 0.035

PAFAH1B2 (UniProt P68402)
UniProt P68402, sequence (P68402 whole entry, looked up): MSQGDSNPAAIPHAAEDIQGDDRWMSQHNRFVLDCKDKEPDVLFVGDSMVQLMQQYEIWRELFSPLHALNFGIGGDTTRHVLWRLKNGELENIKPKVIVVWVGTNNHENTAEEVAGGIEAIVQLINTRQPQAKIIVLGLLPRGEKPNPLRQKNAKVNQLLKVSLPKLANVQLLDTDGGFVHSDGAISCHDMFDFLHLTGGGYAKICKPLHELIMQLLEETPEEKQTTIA
inactive: [1] -0.042 | [2] -0.078 | [3] 0.078 | [4] 0.004 | [5] 0.082

NRDC isoform 2 (UniProt O43847)
UniProt O43847, sequence (O43847 whole entry, looked up): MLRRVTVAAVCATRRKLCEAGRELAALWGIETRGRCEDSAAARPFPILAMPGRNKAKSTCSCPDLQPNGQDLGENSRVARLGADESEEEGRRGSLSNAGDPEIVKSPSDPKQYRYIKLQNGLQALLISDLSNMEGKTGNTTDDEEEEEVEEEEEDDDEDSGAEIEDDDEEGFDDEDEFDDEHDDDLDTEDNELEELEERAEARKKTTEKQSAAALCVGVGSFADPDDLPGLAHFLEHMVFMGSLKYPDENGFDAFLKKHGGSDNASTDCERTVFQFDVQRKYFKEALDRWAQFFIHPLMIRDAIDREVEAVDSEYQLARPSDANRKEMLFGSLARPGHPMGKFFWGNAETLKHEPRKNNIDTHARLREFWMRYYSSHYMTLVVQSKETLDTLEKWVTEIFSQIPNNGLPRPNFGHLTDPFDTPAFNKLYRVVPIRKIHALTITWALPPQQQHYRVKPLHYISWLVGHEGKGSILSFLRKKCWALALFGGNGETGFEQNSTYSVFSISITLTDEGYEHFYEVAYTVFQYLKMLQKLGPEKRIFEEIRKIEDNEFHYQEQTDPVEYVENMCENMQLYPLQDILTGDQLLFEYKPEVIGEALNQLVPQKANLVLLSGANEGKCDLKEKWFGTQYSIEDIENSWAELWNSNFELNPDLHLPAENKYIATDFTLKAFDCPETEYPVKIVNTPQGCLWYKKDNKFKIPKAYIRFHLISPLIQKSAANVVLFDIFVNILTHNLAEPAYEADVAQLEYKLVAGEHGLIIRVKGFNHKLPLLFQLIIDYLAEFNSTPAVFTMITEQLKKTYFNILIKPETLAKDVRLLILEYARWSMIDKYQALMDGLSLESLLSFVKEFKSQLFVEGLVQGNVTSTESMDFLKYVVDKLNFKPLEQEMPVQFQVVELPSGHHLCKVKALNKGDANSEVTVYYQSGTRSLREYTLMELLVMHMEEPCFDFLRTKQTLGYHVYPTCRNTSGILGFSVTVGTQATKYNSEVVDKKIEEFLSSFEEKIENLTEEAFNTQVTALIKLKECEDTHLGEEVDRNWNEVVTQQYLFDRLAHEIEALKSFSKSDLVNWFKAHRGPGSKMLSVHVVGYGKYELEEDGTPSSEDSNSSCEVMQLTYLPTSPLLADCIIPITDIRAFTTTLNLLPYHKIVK
inactive: [1] -0.058 | [2] 0.04 | [3] 0.037 | [4] -0.023 | [5] 0

Reference: the supplement of paper PMC10849652
